In PubChem BioAssay (NCI):
“And” between values parts separate entries of the source, which are not always exact repeats. Identical values can stand only once. About 83,000 compounds went through this panel and 20% of them were active in at least one assay; those are over-represented in the sample as a whole.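 How to read the values: 0–100, growth inhibition (40 = 60% inhibited); 0, no net growth; -100 to 0, cell death (-40 = 40% of starting cells died; -100 = all dead).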 The source made the active and inactive calls. The calls were made as follows: active = growth percent below 10; inactive = the rest.

What was measured:
Assay in all cases: NCI-60 one-dose screen, 48 h (100 = growth as untreated, 0 = no growth, -100 = all killed)
Conditions in all cases: 10 µM unless noted
[1] = tested on: HCT-15 colon
[2] = tested on: HT29 colon
[3] = tested on: SNB-75 CNS
[4] = tested on: SNB-19 CNS
[5] = tested on: U251 CNS
[6] = tested on: PC-3 prostate
[7] = tested on: SK-MEL-5 melanoma
[8] = tested on: UACC-62 melanoma
[9] = tested on: LOX IMVI melanoma
[10] = tested on: SK-MEL-28 melanoma
[11] = tested on: SK-MEL-2 melanoma
[12] = tested on: EKVX NSCLC
[13] = tested on: SN12C renal
[14] = tested on: UO-31 renal
[15] = tested on: TK-10 renal
[16] = tested on: ACHN renal
[17] = tested on: CAKI-1 renal
[18] = tested on: A498 renal
[19] = tested on: CCRF-CEM leukemia
[20] = tested on: MOLT-4 leukemia

Measured: growth

CCC(=O)C(CC)c1cccc(OC)c1 (stereo unspecified)
inactive: [1] 103% | [2] 103% | [3] 76.7% | [4] 111% | [5] 99.4% | [6] 98.8% | [7] 101% | [8] 108% | [9] 100% | [10] 106% | [11] 116% | [12] 106% | [13] 112% | [14] 89.9% | [15] 101% | [16] 106% | [17] 94.4% | [18] 87.8% | [19] 93.8% | [20] 98.4%

CCN(CC)CCC(CNc1ccnc2cc(Cl)ccc12)c1ccc(OC)cc1 (stereo unspecified)
active: [10] -78.4% and -54.7% | [14] -5.93% and -3.07%
inactive: [1] 42.6% and 30.8% | [2] 26.4% and 14% | [3] 68.6% and 34.1% | [4] 98.5% and 92.2% | [5] 58.5% and 50.6% | [6] 66.5% and 62.2% | [7] 38.3% and 30.4% | [8] 45.3% and 51.9% | [9] 40.2% and 32.1% | [11] 101% and 61.7% | [12] 69.6% and 85.6% | [13] 71.4% and 60.8% | [15] 58.5% and 46.3% | [16] 37.5% and 33.3% | [17] 55.6% and 21.6% | [18] 38.2% and 28.7% | [20] 52.3% and 52.5%

COc1ccc2c(=O)cc(-c3ccccc3)[nH]c2c1
41.7% (inactive) and 8.7% (active): [14]
26.9% (inactive) and 6.72% (active): [20]
13.8% (inactive) and 9.61% (active): [3]
active: [2] -3.3% and 5.55%
inactive: [1] 22.6% and 19.2% | [4] 29.6% and 27% | [5] 12.2% and 15.6% | [6] 18.5% and 19.4% | [7] 21.5% and 12.7% | [8] 38.4% and 20% | [9] 48.3% and 49% | [10] 39.3% and 70.8% | [12] 48.9% and 18.9% | [13] 45.7% and 42.7% | [15] 48.4% and 63.7% | [16] 54.4% and 51.9% | [17] 24.6% | [18] 50.7% | [19] 14% and 12.2%
31.4% (inactive) and -8.1% (active): [11]

O=C=NC(c1ccccc1)(c1ccccc1)c1ccccc1
inactive: [1] 102% | [2] 99.9% | [3] 84.7% | [4] 107% | [5] 99.4% | [6] 102% | [7] 114% | [8] 101% | [9] 102% | [10] 114% | [11] 118% | [12] 111% | [13] 102% | [14] 71.9% | [15] 110% | [16] 99.2% | [17] 91.7% | [18] 116% | [20] 92.2%

O=C(Cc1cccc2ccccc12)N/N=C/c1ccc2c(c1)CCC2
inactive: [1] 56.6% | [2] 62.4% | [3] 80.2% | [4] 92.1% | [5] 69.9% | [6] 74.2% | [7] 80.6% | [8] 54.3% | [9] 69.6% | [10] 81.4% | [11] 84.6% | [12] 78.8% | [13] 84% | [14] 63.3% | [15] 89.4% | [16] 83.4% | [17] 66.1% | [18] 72.7% | [20] 47.9%

COc1cc(-c2nccc3cc4c(cc23)OCO4)cc(OC)c1OC
active: [2] 1.74% and 5.6% | [7] 6.67% | [11] 9.15%
inactive: [1] 22.1% and 27.9% | [4] 38.3% and 38.8% | [5] 40.6% and 24.1% | [6] 29.5% | [8] 34.2% and 28.3% | [9] 32.2% and 29.6% | [10] 57.5% and 39.8% | [12] 68.4% and 63.5% | [13] 39% and 47.3% | [14] 50.8% and 44.4% | [15] 44.9% and 28.9% | [16] 36.2% and 40.2% | [17] 20% and 30.8% | [18] 41.3% and 20.1% | [20] 39.4% and 17.7%
10.8% (inactive) and -9.99% (active): [3]

CNC(=O)c1cccc(-c2ccc3c(N4CCOC[C@@H]4C)nc(N4CCOC[C@@H]4C)nc3n2)c1
16.8% (inactive) and 8.62% (active): [20]
active: [1] 9.22% and 7.13% | [3] -32.8% and -40.5% | [5] 9.22% and 6.58% | [6] 6.6% and 7.98% | [7] -38.2% and -49.8% | [8] -24.9% and -51.8% | [9] 3.01% and -1.67% | [10] -15.7% and -26.3% | [11] -8.99% | [12] -5% and 2.98% | [14] -3.68% and -24.2% | [15] -11.3% and -31.2% | [16] 0.741% and -1.46% | [17] 9.85% and -15.3% | [18] -35.6% and -37.8%
18.3% (inactive) and 1.73% (active): [2]
10.2% (inactive) and 8.05% (active): [4]
12.5% (inactive) and 5.62% (active): [13]
inactive: [19] 28% and 20.3%

O=c1c2ccccc2nc2n1Cc1nc3ccccc3c(=O)n1C2
inactive: [1] 90.9% and 108% | [2] 111% and 103% | [3] 86.6% and 105% | [4] 102% and 91.9% | [5] 105% and 108% | [6] 98.6% and 107% | [7] 95.3% and 107% | [8] 95.6% and 98.9% | [9] 96.1% and 97.6% | [10] 97.8% and 101% | [11] 103% and 119% | [12] 90.9% and 104% | [13] 96.9% and 102% | [14] 81.2% and 92.6% | [15] 107% and 102% | [16] 95.6% and 102% | [17] 93.5% | [18] 93.9% and 103% | [19] 96.2% and 112% | [20] 99.4% and 30.7%

CC1=CCC2CC1C2(C)C (stereo unspecified)
inactive: [1] 99.5% and 94% | [2] 114% and 105% | [3] 102% and 90.3% | [4] 95.8% and 101% | [5] 97.4% and 92% | [6] 101% and 89.5% | [7] 102% and 87.7% | [8] 97% and 93.6% | [9] 93.4% and 88.6% | [10] 97.5% and 102% | [11] 88.2% and 108% | [12] 91.7% and 83.2% | [13] 103% and 94.4% | [14] 89% and 96.1% | [15] 113% and 119% | [16] 102% and 96.1% | [17] 76.2% and 82.8% | [18] 103% and 81% | [19] 121% and 114% | [20] 96.1% and 96%
